# This is a sample that favours compounds with a hit; in the whole collection about 3.1% have one here.
# IL-2 act = activators of IL-2. IL-2 activation reporter assay, cell-based qHTS; stimulated with anti-CD3/CD4/CD28 beads; in transgenic mouse T cells. 0.065% of 360,000 active. activation, % (series mostly up to about 46 µM); in the data active = activation above about 50%; inconclusive = mostly about 30% to 49%; note: 0% is about no effect
#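 Screening format: compound pinned onto unstimulated transgenic mouse T cells, 60 min incubation, then anti-CD3/anti-CD4/anti-CD28 bead stimulation for 18 hours at 37 degrees C, followed by EGFP and DsRed detection.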
# BRCA1 expr up = increases BRCA1 expression. MCF7-BRCA1-FFLuc reporter, luminescence, 48 h; response scale: scaled: vehicle 0%, 10 µM genistein 100%. Potency, µM (top dose mostly 46.1 µM), without a hit: top-dose activation, hits mostly activators. 1.1% of 380,000 active. AID 624202; note: potency is the fitted concentration of half-maximal effect; nearly all actives have a fitted effect of over 80% in size
#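 First, MCF7-BRCA1-FFLuc cells (2000/well) attach for 2 h; next, compounds are pin-added and incubated 48 h at 37 °C; finally, luciferase reagent is added and luminescence read after 15 min.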
# Nrf2 ARE act = Nrf2 pathway activation; AREc32 ARE-luciferase reporter (MCF7-derived line), luminescence, 24 h; Potency, µM (highest dose often 46.1 µM), inactives show at the highest dose activation, most hits filed as activators; 0.31% of 410,000 active; note: potency is the fitted concentration of half-maximal effect; % of control where 0% means no effect; nearly all actives have a fitted effect of over 65% in size
#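 AREc32 cells carrying an ARE-driven firefly luciferase reporter were seeded at 1000 cells/well in OPTI-MEM with 5% FBS, then exposed to compound for 24 hr at 37 deg C. Luminescence was read with Steady-Glo after 30 min at RT.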
# ELG1 DNA repair = inhibitors of ELG1-dependent DNA repair in HEK293T cells | 2.3% of 330,000 active | HEK293T ELG1-luciferase reporter, luminescence, 16 h; DNA damage induced by 5-fluorouridine | Potency, µM (series often up to 46.1 µM), inactives show top-dose activity change, negative = inhibition, hits mostly inhibitors; note: potency is the fitted concentration of half-maximal effect; % is set by controls: 0 for no effect and ±100 for the full control effect; nearly all actives have a fitted effect of over 55% in size
#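 Overnight (16 hr) co-exposure of 2,000 cells/well to 5-fluorouridine and compound at 37 °C preceded detection. Luciferase was quantified via ONE-Glo luminescence; loss of signal denotes inhibition.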
# * = called active by the depositor; ? = inconclusive; / = no result shown. Unless noted, calls come from the whole dose curve; as a rule, active = well fitted curve in the direction sought with a large enough effect; inconclusive = small, poorly fitted or top-dose-only effect, or another doubt; inactive = no such curve, though single readings can be large; an effect the other way counts as inactive or inconclusive.
SMILES,IL-2 act,BRCA1 expr up,Nrf2 ARE act,ELG1 DNA repair
COc1cc(C)ccc1OCCSc1nc2ccc(NC(=O)c3ccco3)cc2s1,/,-44%,-1%,/
c1ccc(CCNc2ncnc3c2cnn3-c2ccccc2)cc1,-2,4.5µM*,4%,?
CCc1ccccc1NC(=O)c1ccc2[nH]c(C)c(C)c2c1,/,8.9µM*,5%,/
Cc1ccccc1NS(=O)(=O)c1nnc(NC(=O)c2ccco2)s1,/,/,1%,/
COc1ccc(Nc2nc(N3CCCCC3)nc3ccccc23)c(OC)c1,-2,-37%,1%,23µM*
CCOC(=O)c1[nH]cnc1C(=O)Nc1cccc(N)n1,1,-20%,0%,9.2µM*
Cc1c(C(=O)Nc2ccc(F)cc2F)oc2ccc3c(c12)C(=O)CC(C)(C)O3,/,/,0%,/
c1ccc(CN2CCN(CCOCCOc3cccc4ccccc34)CC2)cc1,0,-26%,6%,18µM*
COc1ccc(-n2c(C)cc(/C=N/Nc3nc(N4CCOCC4)nc(N4CCOCC4)n3)c2C)cc1,-1,-27%,2%,8.2µM*
O=C(Nc1ccc([N+](=O)[O-])cc1)Nc1nc(-c2ccc(Cl)s2)cs1,0,-84%,7%,10µM*
CCCCCCCn1c2c(c(=N)c3ccccc31)CCC2,-3,-66%,0%,4.1µM*
O=C(C1=C[C@H](c2ccc3c(c2)OCO3)C[C@H](OCc2ccc(CO)cc2)O1)N1CCN(Cc2ccc3c(c2)OCO3)CC1,0,-17%,7%,16µM*
Cc1nc2ncnn2c(N2CCCC(C(=O)Nc3ccc4c(c3)CCC4)C2)c1C (centres undefined),-2,-54%,1%,18µM*
CCCN(CCC)c1nc(Cl)nc(NCCN2CCOCC2)n1,1,-10%,0%,23µM*
O=C1c2ccccc2C(=O)c2c(NCCCN(CCO)CCO)cccc21,-1,-51%,3%,-2%
O=C(N/N=C/c1c[nH]c2ccccc12)c1cccc(O)c1,3,13µM*,-1%,?
Cc1nc(N2CCC(C)CC2)c2c(C)c(C(=O)Nc3ccc(C(F)(F)F)cc3)sc2n1,-3,-71%,0%,-10%
COc1cccc(NC(=O)c2cc(C(=O)Nc3cccc(OC)c3)n(C)n2)c1,0,-13%,0%,13µM*
O=c1n(Cc2ccc([N+](=O)[O-])cc2)c2ccccc2c2nc(-c3ccccc3)nn12,/,/,7%,/
O=c1c(-c2ccc(Br)cc2)coc2c(CN3CCOCC3)c(O)ccc12,0,10%,4%,?
COc1ccc(C2CC2/C(=N/OC(=O)c2cccs2)c2ccccc2)cc1 (centres undefined),-1,7.1µM*,4%,?
O=C(Nc1ccccc1Cl)C1CCCN(S(=O)(=O)c2cccc3cccnc23)C1 (centres undefined),0,-76%,0%,-5%
CC(C)(C)OC(=O)N1CCN(C(=O)c2[nH]cnc2C(=O)Nc2ccc(Cl)cc2)CC1,0,1%,-1%,21µM*
O=C(NNC1=Nc2ccccc2SC1)c1ccc(Cl)cc1,-4,-22%,-1%,6.5µM*
O=[N+]([O-])c1ccc(O)c(/C=N/NC(=S)Nc2ccc(Cl)cc2Cl)c1,-3,-60%,3%,2.9µM*
SMILES,IL-2 act,BRCA1 expr up,Nrf2 ARE act,ELG1 DNA repair
Cn1c(/C=C/c2ccccc2)nc2ccccc2c1=O,-5,-12%,11µM*,?
O=S(=O)(c1cc(-c2nnc(-c3ccc(Br)cc3)o2)ccc1Br)N1CCCCCC1,-2,-69%,1%,21µM*
CCN(CC)CCCN(C(=O)c1ccco1)c1nc(-c2ccc(Cl)cc2)cs1,-4,3%,0%,0%
CCCCCOc1ccc(CN2CCOCC2)cc1Cl,-3,8.9µM*,2%,?
COc1ccc(-c2nc(CSc3nncn4c3cc3sccc34)c(C)o2)cc1OC,/,/,0%,/
Cc1nc2ccccc2n1CCc1nc2c3ccccc3nc(SCc3ccccc3F)n2n1,/,/,0%,/
COCc1nc2ccccc2n1Cc1ccc(C(C)(C)C)cc1,/,/,4%,/
CCOC(=O)c1ccccc1NC(=O)c1nn(C)c2c1COc1ccccc1-2,/,/,0%,/
COc1ccccc1C1c2[nH]c3ccccc3c2C[C@H]2C(=O)N(C3CCN(Cc4ccccc4)CC3)CC(=O)N12 (some centres undefined),-4,-42%,6%,23µM*
Cc1ccc(-c2nnc(Nc3ccc4c(c3)OCO4)c3ccccc23)cc1S(N)(=O)=O,-2,-48%,4%,16µM*
NC1C(N)C(N)C1N (centres undefined),/,21%,/,/
CCOC(=O)[C@]12CCCC=C1N(CCC1=CCCCC1)C(=O)[C@H](CC(=O)NCc1ccccc1)C2,-1,/,/,/
COc1ccc(Cl)cc1C(=O)Nn1cnc2ccccc2c1=O,1,10%,4%,-1%
COc1ccc(/C(N)=N/OC(=O)C2CCCCC2)cc1,-4,?,2%,?
CCC(=O)NCc1cc(-c2nn(C)c(=O)c3ccccc23)ccc1C,1,-36%,3%,-5%
C=CCNC(=S)NNC(=O)COc1ccc2cc(Br)ccc2c1,-5,10µM*,5%,?
COc1cc(OC)cc(-c2nc3nc(C)c(CCC(=O)Nc4ccc(Cl)cc4)c(C)n3n2)c1,/,3%,-1%,/
CS(=O)(=O)c1ccc2nc(NC(=O)C3=NN(c4ccccc4)C(=O)CC3)sc2c1,1,-2%,0%,-3%
Cc1cccc(-c2nnc(C3CCN(S(=O)(=O)c4cccc(Cl)c4)CC3)o2)c1,/,/,13%,/
Cc1nc(SCc2nc3ccc(C(=O)c4ccccc4)cc3[nH]2)c2oc3ccccc3c2n1,-3,0%,4%,4.6µM*
N/C(=N\C(=S)Nc1ccc2c(c1)OCO2)c1ccccc1,1,4.5µM*,4%,/
Cc1ccc(Nc2nc(N3CCOCC3)nc(N3CCOCC3)n2)cc1C,-1,-35%,7%,?
CN(Cc1ccccc1)c1ncnc2c1cnn2-c1ccccc1,0,?,4%,?
COc1cc2c(cc1OC)C1(Nc3c-2c(C)nn3-c2ccccc2)C(=O)Nc2ccccc21 (centres undefined),0,-52%,2%,?
CCOc1cc(C(=S)N2CCCC2)ccc1OCC(=O)Nc1c(C)cc(C)cc1C,1,-27%,0%,21µM*
SMILES,IL-2 act,BRCA1 expr up,Nrf2 ARE act,ELG1 DNA repair
O=C(Nc1ccccn1)c1ccc(COc2ccccc2Cl)o1,1,67%,11%,?
CCCn1ccc2c(OCC(=O)Nc3ccc(OC)c(OC)c3)cccc2c1=O,/,0%,1%,/
CN1CCN(C(=O)c2cc(-c3ccccc3)on2)CC1,-1,7.9µM*,1%,?
Cc1ccc(Cn2ccc(NC(=O)c3noc4c3CCCCC4)n2)cc1,0,44%,0%,-4%
COc1ccccc1[C@]1(C)ON(c2ccccc2C(F)(F)F)C1=O,0,-2%,10%,21µM*
CC1CCCC(NC(=O)c2ccc3c(c2)OCO3)C1C (centres undefined),0,3.5µM*,2%,?
COc1cc2c(=O)n(Cc3ccccc3Cl)c(=O)n(CC(=O)Nc3ccc(C)c(C)c3)c2cc1OC,/,3%,-2%,/
Clc1cccc(Cc2c(-c3cccc(Cl)c3)nc3c4ccccc4ccn23)c1,-1,4%,11%,/

# Screens (PubChem BioAssay)
